In PubChem BioAssay (Tox21):
“And” between values parts separate entries of the source, which are not always exact repeats. Equal entries are not always repeated. Records with an inconclusive call do not appear. The source holds several records for some structures; these can differ, active in one and inactive in another. The source made the active and inactive calls. Unless noted, calls come from the whole dose curve; as a rule, active = well fitted curve in the direction sought with a large enough effect in the repeat runs; inconclusive = weak or mixed curves; inactive = no such curve, though single readings can be large; an effect the other way counts as inactive or inconclusive.

What was measured:
[1] = qHTS assay to test for compound auto fluorescence at 535 nm (green) in HEK293 cells (AID 720680)
[2] = qHTS assay to test for compound auto fluorescence at 460 nm (blue) in HEK293 cell free culture (AID 720681)
In short: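 Blue fluorescence (Ex 405/Em 460 nm, triamterene-equivalent) was read immediately after pin transfer of compound or DMSO into medium (DMEM, 10% FBS) without cells.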

[3] = qHTS assay to test for compound auto fluorescence at 535 nm (green) in HEK293 cell free culture (AID 720682)
In short: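 Green-channel intensity (Ex/Em 485/535 nm) was recorded from compound-treated wells containing only DMEM with 10% FBS. Fluorescein provided the equivalency standard.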

[4] = qHTS assay to test for compound auto fluorescence at 590 nm (red) in HEK293 cell free culture (AID 720683)
In short: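 Red-channel autofluorescence of compounds in culture medium (DMEM, 10% FBS), no cells, measured at 540/590 nm. Rose Bengal sodium is the reference fluorophore for equivalence.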

[5] = qHTS assay to test for compound auto fluorescence at 590 nm (red) in HepG2 cell free culture (AID 720684)
In short: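 Cell-free; medium MEM + 10% FBS; compound or DMSO added by pintool; read Ex 540/Em 590 nm; Rose Bengal sodium as red reference fluorophore.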

[6] = qHTS assay to test for compound auto fluorescence at 460 nm (blue) in HepG2 cell free culture (AID 720685)
In short: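 Cell-free plates of MEM plus 10% FBS received 23 nL compound or DMSO vehicle; blue-channel (405/460 nm) intensity scored against triamterene as reference fluorophore.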

[7] = qHTS assay to test for compound auto fluorescence at 535 nm (green) in HepG2 cell free culture (AID 720686)
[8] = qHTS assay to test for compound auto fluorescence at 460 nm (blue) in HepG2 cells (AID 720687)
In short: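 Blue-channel autofluorescence (Ex/Em 405/460 nm, triamterene-equivalent) was measured after 1 hr compound exposure at 37 C, 5% CO2. Cells were HepG2, plated overnight at 37 C in MEM plus 10% FBS.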

[9] = target: Glucocorticoid receptor (Homo sapiens) (UniProt P04150); assay: qHTS assay to identify small molecule agonists of the glucocorticoid receptor (GR) signaling pathway (AID 720691; active = well fitted activation curve with a large enough effect in the signal ratio in the repeat runs, not every such curve was filed as active; the % refers to the signal ratio); conditions: GR-bla HeLa, beta-lactamase reporter ratio, 18 h; activation: at 62.4 µM (top of the series) unless noted
Chain of Glucocorticoid receptor (Homo sapiens) (P04150 whole entry, looked up): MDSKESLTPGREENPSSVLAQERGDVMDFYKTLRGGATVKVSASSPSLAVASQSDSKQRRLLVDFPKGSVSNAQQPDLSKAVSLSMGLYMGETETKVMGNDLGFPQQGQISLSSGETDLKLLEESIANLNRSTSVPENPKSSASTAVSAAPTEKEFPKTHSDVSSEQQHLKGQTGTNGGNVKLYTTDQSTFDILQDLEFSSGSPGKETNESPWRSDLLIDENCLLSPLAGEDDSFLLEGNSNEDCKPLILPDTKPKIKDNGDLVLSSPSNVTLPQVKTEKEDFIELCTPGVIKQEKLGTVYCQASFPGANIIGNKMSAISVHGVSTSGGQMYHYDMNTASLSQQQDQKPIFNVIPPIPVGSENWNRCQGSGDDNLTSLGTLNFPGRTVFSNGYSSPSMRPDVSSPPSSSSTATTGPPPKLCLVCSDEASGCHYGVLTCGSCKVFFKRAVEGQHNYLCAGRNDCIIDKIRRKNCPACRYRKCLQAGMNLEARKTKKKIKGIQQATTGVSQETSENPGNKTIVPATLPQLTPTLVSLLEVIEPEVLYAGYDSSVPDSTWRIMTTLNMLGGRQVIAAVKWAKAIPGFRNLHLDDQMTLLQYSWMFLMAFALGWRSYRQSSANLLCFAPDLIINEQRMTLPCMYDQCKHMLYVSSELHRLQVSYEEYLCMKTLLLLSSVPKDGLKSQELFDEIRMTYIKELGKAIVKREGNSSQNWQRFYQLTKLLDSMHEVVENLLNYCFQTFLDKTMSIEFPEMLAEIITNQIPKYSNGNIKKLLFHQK
In short: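 Compounds in DMSO, alongside positive controls, were added to GR-bla HeLa reporter cells and incubated 18 h at 37 C; GRE-driven beta-lactamase was detected by fluorescence after 2 h with FRET substrate at room temperature.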

[10] = target: Glucocorticoid receptor (Homo sapiens) (UniProt P04150); assay: qHTS assay to identify small molecule antagonists of the glucocorticoid receptor (GR) signaling pathway (AID 720692; active = well fitted inhibition curve with a large enough effect in the signal ratio in the repeat runs, not every such curve was filed as active; the % refers to the signal ratio; note: potency is the fitted concentration of half-maximal effect)
In short: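 In a 1536-well cell format, compounds were added 4 h after seeding GR-bla HeLa cells, together with dexamethasone at 5 nM final; reporter activity was measured by FRET-substrate fluorescence following 18 h at 37 C.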

[11] = qHTS assay to identify small molecule antagonists of the glucocorticoid receptor (GR) signaling pathway - cell viability counter screen (AID 720693); note: nearly all actives have a fitted effect of over 55% in size
[12] = qHTS assay for identifying genotoxic compounds that show differential cytotoxicity against isogenic chicken DT40 cell lines with known DNA damage response pathways - wild type cell line (AID 743012); note: nearly all actives have a fitted effect of over 60% in size; note: potency is the fitted concentration of half-maximal effect
In short: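 Viability of DNA repair-proficient chicken DT40 cells was assessed by CellTiter-Glo luminescence following 40 h compound exposure at 37 C/5% CO2.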

[13] = qHTS assay for identifying genotoxic compounds that show differential cytotoxicity against isogenic chicken DT40 cell lines with known DNA damage response pathways - Rev3 mutant cell line (AID 743014); note: nearly all actives have a fitted effect of over 55% in size; note: potency is the fitted concentration of half-maximal effect
[14] = qHTS assay for identifying genotoxic compounds that show differential cytotoxicity against isogenic chicken DT40 cell lines with known DNA damage response pathways - Rad54/Ku70 mutant cell line (AID 743015); note: nearly all actives have a fitted effect of over 60% in size; note: potency is the fitted concentration of half-maximal effect
[15] = qHTS assay to identify small molecule antagonists of the androgen receptor (AR) signaling pathway - cell viability counter screen (AID 743033; note: nearly all actives have a fitted effect of over 45% in size)
[16] = qHTS assay to identify small molecule antagonists of the androgen receptor (AR) signaling pathway using the MDA cell line - cell viability counter screen (AID 743041; note: nearly all actives have a fitted effect of over 45% in size; note: potency is the fitted concentration of half-maximal effect)
In short: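 Viability read by CellTiter-Fluor fluorescence in the same wells as the antagonist screen, added after 15.5 h of a 16 h, 37C exposure. Human breast carcinoma MDA-kb2 AR-luc cells, compounds co-dosed with agonist R1881.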

[17] = target: Androgen receptor (Homo sapiens) (UniProt P10275); assay: qHTS assay to identify small molecule antagonists of the androgen receptor (AR) signaling pathway (AID 743035; active = well fitted inhibition curve with a large enough effect in the signal ratio in the repeat runs, not every such curve was filed as active; the % refers to the signal ratio)
Chain of Androgen receptor (Homo sapiens) (P10275 whole entry, looked up): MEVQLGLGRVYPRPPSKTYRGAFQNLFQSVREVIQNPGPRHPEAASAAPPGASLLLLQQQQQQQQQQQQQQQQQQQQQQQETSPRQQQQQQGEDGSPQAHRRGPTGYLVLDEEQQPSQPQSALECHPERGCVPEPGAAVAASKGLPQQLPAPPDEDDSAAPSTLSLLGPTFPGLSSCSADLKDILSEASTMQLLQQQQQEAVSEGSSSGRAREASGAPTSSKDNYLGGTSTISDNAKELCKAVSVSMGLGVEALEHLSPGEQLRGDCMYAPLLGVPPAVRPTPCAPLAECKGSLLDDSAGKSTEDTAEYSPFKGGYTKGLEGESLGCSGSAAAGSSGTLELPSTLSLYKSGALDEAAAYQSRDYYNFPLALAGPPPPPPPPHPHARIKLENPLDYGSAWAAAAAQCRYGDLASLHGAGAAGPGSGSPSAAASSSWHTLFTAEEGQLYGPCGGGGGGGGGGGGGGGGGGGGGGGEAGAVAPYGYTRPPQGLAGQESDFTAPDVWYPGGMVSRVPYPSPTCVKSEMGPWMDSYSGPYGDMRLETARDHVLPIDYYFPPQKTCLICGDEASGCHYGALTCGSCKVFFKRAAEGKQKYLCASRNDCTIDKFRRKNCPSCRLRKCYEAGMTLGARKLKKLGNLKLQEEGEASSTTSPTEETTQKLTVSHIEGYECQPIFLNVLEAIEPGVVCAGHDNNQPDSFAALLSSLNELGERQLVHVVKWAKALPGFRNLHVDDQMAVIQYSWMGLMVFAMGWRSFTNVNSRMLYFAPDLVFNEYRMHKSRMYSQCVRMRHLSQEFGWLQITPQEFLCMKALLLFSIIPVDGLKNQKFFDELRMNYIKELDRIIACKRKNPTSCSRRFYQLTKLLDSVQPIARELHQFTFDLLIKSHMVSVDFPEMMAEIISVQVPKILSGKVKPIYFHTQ
In short: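 Reporter HEK293 cells were exposed to compounds and R1881 overnight (16 h, 37C); beta-lactamase activity was then quantified by FRET fluorescence.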

[18] = target: Androgen receptor (Homo sapiens) (UniProt P10275); assay: qHTS assay to identify small molecule agonists of the androgen receptor (AR) signaling pathway (AID 743036; active = well fitted activation curve with a large enough effect in the signal ratio in the repeat runs, with a control signal flat, not every such curve was filed as active; the % refers to the signal ratio)
In short: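 Cell-based FRET reporter assay: HEK293 line with a UAS-beta-lactamase construct, compounds added in DMSO, 16 h exposure at 37C, then 2 h substrate step at room temperature and fluorescence intensity read.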

[19] = target: Androgen receptor (Homo sapiens) (UniProt P10275); assay: qHTS assay to identify small molecule agonists of the androgen receptor (AR) signaling pathway using the MDA cell line (AID 743040; note: nearly all actives have a fitted effect of over 20% in size)
In short: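 Luciferase agonist assay: 16 h compound exposure at 37C without CO2 in MDA-kb2 AR-luc cells, whose MMTV promoter responds to both AR and GR. Luminescence measured after 30 min room-temperature incubation with ONE-Glo.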

[20] = target: Androgen receptor (Homo sapiens) (UniProt P10275); assay: qHTS assay to identify small molecule antagonists of the androgen receptor (AR) signaling pathway using the MDA cell line (AID 743042; note: nearly all actives have a fitted effect of over 55% in size)
In short: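 Antagonist mode: compounds plus R1881 agonist added to MDA-kb2 AR-luc cells, incubated 16 h at 37C. Luciferase reporter luminescence quantified, with multiplexed CellTiter-Fluor readout for cell viability.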

Measured: Potency

CCC(=O)O
inactive: [1] | [2] | [3] | [4] | [5] | [6] | [7] | [8] | [9] | [10] | [11] | [12] | [13] | [14] | [15] | [16]

O=C(c1ccc(O)cc1)c1ccc(O)cc1O
inactive: [1] | [2] | [3] | [4] | [5] | [6] | [7] | [8] | [9] | [11] | [12] | [13] | [15]

CCCCCCCCCCC=CC1CC(=O)OC1=O (stereo unspecified)
inactive: [1] | [2] | [3] | [4] | [5] | [6] | [7] | [8] | [9] | [11] | [12] | [14] | [15]

C=C(C)C(=O)OCCCCCCCCCCCC
inactive: [1] | [2] | [3] | [4] | [5] | [6] | [7] | [8] | [9] | [10] | [12] | [13] | [14] | [15] | [16]

Oc1c(Cl)cc(Cl)c(Cl)c1Cl
inactive: [1] | [2] | [3] | [4] | [5] | [6] | [7] | [8] | [9] | [11] | [16]
active: [10] 49 µM | [12] 67.1 µM

CC(C)(C)C(=O)C1C(=O)c2ccccc2C1=O
active: [12] 60.5 µM and 12.2 µM | [14] 13.7 µM
inactive and 13.7 µM (active): [13]
inactive: [1] | [2] | [3] | [4] | [5] | [6] | [7] | [8] | [9] | [11] | [15]

O=S(=O)(O)c1cc(S(=O)(=O)O)c2c(N=Nc3ccccc3)c(O)ccc2c1
active: [16] 27.4 µM and 38.6 µM
inactive: [1] | [2] | [3] | [4] | [5] | [6] | [7] | [8] | [11] | [12] | [13] | [14] | [15]

CC1(C)CC(N=C=O)CC(C)(CN=C=O)C1 (stereo unspecified)
inactive: [1] | [2] | [3] | [4] | [5] | [6] | [7] | [8] | [11] | [12] | [13] | [14] | [15] | [16]

NS(=O)(=O)c1cc2c(cc1Cl)NC=NS2(=O)=O
inactive: [1] | [2] | [3] | [4] | [5] | [6] | [7] | [8] | [11] | [12] | [13] | [14] | [15] | [16]

COC(=O)c1ccc(C(=O)OC)cc1
inactive: [1] | [2] | [3] | [4] | [5] | [6] | [7] | [8] | [11] | [12] | [13] | [14] | [15]

NCCc1ccc(O)c(O)c1
inactive: [1] | [2] | [3] | [4] | [5] | [6] | [7] | [8] | [15]
active: [12] 54.6 µM | [13] 15.4 µM | [14] 19.4 µM

CC(C)NCC(O)COc1cccc2ccccc12 (stereo unspecified)
inactive: [1] | [2] | [3] | [4] | [5] | [6] | [7] | [8] | [11] | [12] | [15]
61.8 µM (active) and inactive: [13] | [14]

OC[C@@H](O)[C@H](O)[C@H](O)[C@@H](O)CO
inactive: [1] | [2] | [3] | [4] | [5] | [6] | [7] | [8] | [12] | [13] | [14] | [15]

O=[N+]([O-])c1cccc(Cl)c1
inactive: [1] | [2] | [3] | [4] | [5] | [6] | [7] | [8] | [12] | [13] | [14] | [15] | [16]

CC[Si](OC(C)=O)(OC(C)=O)OC(C)=O
inactive: [1] | [2] | [3] | [4] | [5] | [6] | [7] | [8] | [11] | [12] | [13] | [14] | [15] | [16]

CC(C)n1c(/C=C/[C@@H](O)C[C@@H](O)CC(=O)O)c(-c2ccc(F)cc2)c2ccccc21
active: [12] 1.06 µM and 6.11 µM | [13] 9.4 nM and 3.06 µM | [14] 3.35 µM and 8.63 µM
inactive: [1] | [2] | [3] | [4] | [5] | [6] | [7] | [8] | [11] | [16]

C=CC(=O)OCCCCCCCC(C)C
inactive: [1] | [2] | [3] | [4] | [5] | [6] | [7] | [8] | [11] | [15] | [17] | [18] | [19] | [16] | [20]
inactive and 27.3 µM (active): [14]
inactive and 48.5 µM (active): [12]
inactive and 54.4 µM (active): [13]

C/C=C(C)/C=C/C=C(C)C
inactive: [1] | [2] | [3] | [4] | [5] | [6] | [7] | [8] | [11] | [15]
active: [12] 61.1 µM | [14] 54.5 µM
